Screening results from PubChem.
C diff HTS: blocks growth of Clostridium difficile; 86,000 tested, 0.25% active; AID 1259249; Clostridium difficile clinical isolate growth, OD600, 24 h; stronger effect = lower value; growth activity, negative = inhibition, % at 16 µg/mL (by protocol);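 active means mean growth activity at or below -80% and every replicate also at or below -80%; inconclusive means mean at or below -80% but some replicate above -80%; inactive means mean growth activity above -80%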;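 further: 0% = DMSO wells and -100% = levofloxacin 16 µg/mL wells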
T cruzi growth: T. cruzi proliferation inhibition; T. cruzi beta-gal in NIH3T3, GalScreen luminescence, 90 h; inhibition, % at 8.34 µM; 77,000 tested, 5.9% active; AID 624255;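 active means mean inhibition above about 93%, with at least 55% of replicates each passing it, limit read from the data, passing the limit was not always enough; inconclusive means only one of those two conditions holds; inactive means neither condition holds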
Pf Dd2 growth: blocks growth of Plasmodium falciparum Dd2 parasites; P. falciparum Dd2 growth, SYBR Green, 72 h; stronger effect = lower value; activity change, % at 10 µM; 94,000 tested, 2.3% active; in the data active means activity change below about -80%; inconclusive means no clear call, values can overlap the other calls
* marks the source's active call; other numbers are inactive results; ! = not active in a repeat. In the library only some 6.8% were active in any assay of this set; here they are far more common.

Screening Cc1ccc(S(=O)(=O)N2C[C@@H]3N[C@H](C2)C3c2ccc(-c3ccncc3)cc2)cc1 (stereo partly specified) returned C diff HTS 4 and Pf Dd2 growth -81*!.
`C[C@@H]1CN([C@@H](C)CO)C(=O)c2cccc(NC(=O)CCCCCC(=O)Nc3ccccc3N)c2O[C@@H]1CN(C)Cc1ccc(Cl)c(Cl)c1` gave T cruzi growth 92 and Pf Dd2 growth -93*.
COc1ccc(NC(=O)Nc2ccc3c(c2)CC(=O)N([C@@H](C)CO)C[C@@H](C)[C@@H](CN(C)Cc2ccc(C(=O)O)cc2)O3)cc1 was read as C diff HTS -5, T cruzi growth 20 and Pf Dd2 growth -5.
CN(C)C(=O)c1ccc(-c2ccc3c(c2)[C@@H]2[C@@H](CCN2C(=O)Cc2ccccn2)[C@@H](CO)N3C)cc1 was read as C diff HTS -3, T cruzi growth 93 and Pf Dd2 growth -71.
C[C@@H]1CCCCO[C@@H](CN(C)Cc2ccncc2)[C@@H](C)CN([C@@H](C)CO)C(=O)c2cc(NC(=O)CCCN(C)C)ccc2O1 was read as C diff HTS -2 and T cruzi growth 12.
Screening C[C@H]1CN([C@@H](C)CO)S(=O)(=O)c2ccc(C#CC3CCCC3)cc2O[C@H]1CN(C)S(C)(=O)=O returned T cruzi growth 89 and Pf Dd2 growth 0.
COc1ccc(-c2ccc3c(c2)[C@@H]2[C@@H](CCN2C(=O)C2CCC2)[C@H](CO)N3C)cc1 was read as C diff HTS -5 and Pf Dd2 growth -17.
`C[C@H]1CN([C@@H](C)CO)C(=O)Cc2cc(NC(=O)Nc3ccc(C(F)(F)F)cc3)ccc2O[C@@H]1CN(C)C(=O)Nc1ccc2c(c1)OCO2` gave C diff HTS 4 and Pf Dd2 growth -93*.
`C[C@H]1CCCCO[C@H](CN(C)C(=O)CCCN(C)C)[C@@H](C)CN([C@@H](C)CO)C(=O)c2cc(NC(=O)Nc3ccc(F)cc3)ccc2O1` gave C diff HTS -1, T cruzi growth -28 and Pf Dd2 growth 6.
For C[C@@H]1CN([C@H](C)CO)C(=O)c2cc(NC(=O)Nc3ccccc3)ccc2O[C@@H](C)CCCCO[C@@H]1CN(C)Cc1ccccc1 the results were Pf Dd2 growth -82*.
`O=C(c1ccccc1)N1C[C@@H]2[C@H](c3ccccc31)[C@@H](CO)N2C(=O)CN1CCOCC1` gave C diff HTS -1, T cruzi growth 30 and Pf Dd2 growth 2.
Screening Cc1cccc(S(=O)(=O)N(C)C[C@@H]2OCc3cn(nn3)CCCC(=O)N([C@@H](C)CO)C[C@@H]2C)c1 returned T cruzi growth 8 and Pf Dd2 growth -7.
For COc1cccc(NC(=O)N(C)C[C@H]2Oc3cc(C#Cc4ccccc4)ccc3S(=O)(=O)N([C@@H](C)CO)C[C@@H]2C)c1 the results were C diff HTS 51, T cruzi growth 121* and Pf Dd2 growth -82*.
Screening C[C@@H]1CN([C@H](C)CO)C(=O)c2cccc(NC(=O)c3nc4ccccc4s3)c2O[C@H]1CN(C)C(=O)Nc1ccc2c(c1)OCO2 returned T cruzi growth 59 and Pf Dd2 growth -82*.
Screening O=C(C[C@H]1CC[C@@H]2[C@H](COC[C@@H](O)CN2Cc2cccc(C(F)(F)F)c2)O1)NCc1ccccc1 returned C diff HTS 8, T cruzi growth 16 and Pf Dd2 growth -44.
For C[C@H]1CN([C@@H](C)CO)S(=O)(=O)c2ccc(/C=C/c3ccccc3)cc2O[C@H]1CN(C)C(=O)Nc1ccc(F)cc1 the results were C diff HTS -2, T cruzi growth 11 and Pf Dd2 growth 15.
N#C[C@H]1[C@@H](c2ccc(C#CC3(O)CCCC3)cc2)[C@@H](CO)N1C(=O)C1CCCCC1 was read as C diff HTS 0, T cruzi growth 93 and Pf Dd2 growth 18.
`C[C@@H]1CN([C@H](C)CO)C(=O)Cc2cc(NS(=O)(=O)c3cccs3)ccc2O[C@@H]1CN(C)Cc1ccc(C(=O)Nc2ccccc2N)cc1` gave C diff HTS 8 and Pf Dd2 growth -86*.
O=C(NC1CCC1)[C@H]1[C@H](CO)[C@H]2Cn3c(ccc(-c4ccncc4)c3=O)[C@H]2N1CCc1ccccc1 was read as C diff HTS 4 and Pf Dd2 growth 2.
`CCS(=O)(=O)N1CC2(CN(Cc3ccccc3F)[C@H](CO)c3[nH]c4cc(OC)ccc4c32)C1` gave C diff HTS 1 and Pf Dd2 growth -82*.
`C[C@H](CO)N1C[C@H](C)[C@H](CN(C)C(=O)Nc2ccc(C(F)(F)F)cc2)OCCCC[C@H](C)Oc2ccc(NC(=O)Nc3cccc4ccccc34)cc2C1=O` gave C diff HTS -13, T cruzi growth 11 and Pf Dd2 growth 30.
`C/C=C/c1ccc([C@@H]2[C@@H](C#N)N(c3nc(CC)cs3)[C@@H]2CO)cc1` gave C diff HTS 1, T cruzi growth 21 and Pf Dd2 growth 6.
C[C@H](CO)N1C[C@H](C)[C@H](CN(C)C(=O)Cc2ccccn2)Oc2ncc(-c3ccccc3)cc2C1=O was read as C diff HTS -3, T cruzi growth -18 and Pf Dd2 growth 1.
Cc1noc(C)c1S(=O)(=O)N(C)C[C@H]1OCCCC[C@@H](C)Oc2ccc(NC(=O)c3ccccc3)cc2C(=O)N([C@@H](C)CO)C[C@@H]1C was read as C diff HTS 10, T cruzi growth 35 and Pf Dd2 growth -84*.
C[C@@H]1CCCCO[C@H](CN(C)Cc2ccc(Cl)c(Cl)c2)[C@@H](C)CN([C@@H](C)CO)C(=O)c2cc(NC(=O)C3CCCCC3)ccc2O1 was read as C diff HTS 13, T cruzi growth 90 and Pf Dd2 growth -91*.
For COc1cccc(S(=O)(=O)N2CCCCN3[C@H](C2)[C@@H](c2ccc(C#CC(C)C)cc2)[C@@H]3CO)c1 the results were C diff HTS 13, T cruzi growth 81 and Pf Dd2 growth -16.
Screening COc1ccc(NC(=O)Nc2ccc3c(c2)C(=O)N([C@@H](C)CO)C[C@H](C)[C@@H](CN(C)Cc2ccc4c(c2)OCO4)OCCCC[C@@H](C)O3)cc1 returned C diff HTS 18, T cruzi growth 74 and Pf Dd2 growth -72.
For COc1ccc(S(=O)(=O)Nc2ccc3c(c2)C(=O)N([C@@H](C)CO)C[C@@H](C)[C@@H](CN(C)S(=O)(=O)c2ccc(Cl)cc2)OCCCC[C@@H](C)O3)cc1 the results were C diff HTS -4, T cruzi growth 84 and Pf Dd2 growth -43.
O=C(C[C@@H]1CC[C@@H]2[C@H](COC[C@@H](O)CN2C(=O)Nc2cc(Cl)cc(Cl)c2)O1)N1CCOCC1 was read as C diff HTS 63 and T cruzi growth 25.
For C[C@@H]1CCCCO[C@@H](CN(C)C(=O)Nc2ccccc2)[C@@H](C)CN([C@@H](C)CO)C(=O)c2cc(NC(=O)c3ccccc3)ccc2O1 the results were T cruzi growth 43 and Pf Dd2 growth -23.
`C[C@@H]1CN([C@H](C)CO)C(=O)c2cc(NC(=O)CCC(F)(F)F)ccc2O[C@@H]1CN(C)Cc1ccccc1` gave C diff HTS -1, T cruzi growth -7 and Pf Dd2 growth -14.
